Data reported in PubChem BioAssay (Tox21).
Values joined by “and” are separate entries in the source; they are usually repeats but may differ in a detail not shown here. Equal entries are not always repeated. Results filed as inconclusive are left out. Active and inactive are the calls of the source. Unless noted, the call rests on the fitted dose curve; in most records, active means well fitted curve in the direction sought with a large enough effect in the repeat runs; inconclusive means weak or mixed curves; inactive means no such curve, though single readings can be large; an effect the other way counts as inactive or inconclusive.

Tests used:
[1] = qHTS assay to identify small molecule antagonists of the glucocorticoid receptor (GR) signaling pathway - cell viability counter screen (AID 720693); further: nearly all actives have a fitted effect of over 55% in size; further: potency means the concentration at half of the fitted maximal effect
[2] = qHTS assay for identifying genotoxic compounds that show differential cytotoxicity against isogenic chicken DT40 cell lines with known DNA damage response pathways - Rev3 mutant cell line (AID 743014); further: nearly all actives have a fitted effect of over 55% in size; further: potency means the concentration at half of the fitted maximal effect
[3] = qHTS assay for identifying genotoxic compounds that show differential cytotoxicity against isogenic chicken DT40 cell lines with known DNA damage response pathways - Rad54/Ku70 mutant cell line (AID 743015); further: nearly all actives have a fitted effect of over 60% in size; further: potency means the concentration at half of the fitted maximal effect
[4] = target: Androgen receptor (Homo sapiens) (UniProt P10275); assay: qHTS assay to identify small molecule agonists of the androgen receptor (AR) signaling pathway using the MDA cell line (AID 743040; further: nearly all actives have a fitted effect of over 20% in size; further: potency means the concentration at half of the fitted maximal effect)
Summary of the method: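 Cells plated, 5 h at 37C/0% CO2; compound or DMSO pinned; 16 h at 37C; ONE-Glo added; luminescence measured after 30 min at room temperature. Reporter line: MDA-kb2 with MMTV-luciferase responsive to AR and GR.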

[5] = qHTS assay to identify small molecule antagonists of the androgen receptor (AR) signaling pathway using the MDA cell line - cell viability counter screen (AID 743041; further: nearly all actives have a fitted effect of over 45% in size; further: potency means the concentration at half of the fitted maximal effect)
Summary of the method: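 Cells were plated at 3,000 per well and left 5 h. Compounds in DMSO were then pinned in, followed by R1881. After 16 h at 37C, CellTiter-Fluor fluorescence gave viability.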

[6] = target: Androgen receptor (Homo sapiens) (UniProt P10275); assay: qHTS assay to identify small molecule antagonists of the androgen receptor (AR) signaling pathway using the MDA cell line (AID 743042; further: nearly all actives have a fitted effect of over 55% in size; further: potency means the concentration at half of the fitted maximal effect)
Summary of the method: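 Antagonist mode: compounds plus R1881 agonist added to MDA-kb2 AR-luc cells, incubated 16 h at 37C. Luciferase reporter luminescence quantified, with multiplexed CellTiter-Fluor readout for cell viability.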

[7] = qHTS assay to identify small molecule antagonists of the androgen receptor (AR) signaling pathway - cell viability counter screen (AID 743033; further: nearly all actives have a fitted effect of over 45% in size; further: potency means the concentration at half of the fitted maximal effect)
[8] = qHTS assay for identifying genotoxic compounds that show differential cytotoxicity against isogenic chicken DT40 cell lines with known DNA damage response pathways - wild type cell line (AID 743012); further: nearly all actives have a fitted effect of over 60% in size; further: potency means the concentration at half of the fitted maximal effect
Summary of the method: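 Cells (DT40 wild type, 300/well) are treated with DMSO-dissolved compounds after a ~0.5 h pre-incubation and kept 40 h at 37 C/5% CO2. Viability is then measured by CellTiter-Glo luminescence following 30 min at room temperature.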

[9] = target: Androgen receptor (Homo sapiens) (UniProt P10275); assay: qHTS assay to identify small molecule agonists of the androgen receptor (AR) signaling pathway (AID 743036; active means well fitted activation curve with a large enough effect in the signal ratio in the repeat runs, with a control signal flat, not every such curve was filed as active; the % refers to the signal ratio)
Summary of the method: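 Cell-based FRET reporter assay: HEK293 line with a UAS-beta-lactamase construct, compounds added in DMSO, 16 h exposure at 37C, then 2 h substrate step at room temperature and fluorescence intensity read.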

[10] = target: Androgen receptor (Homo sapiens) (UniProt P10275); assay: qHTS assay to identify small molecule antagonists of the androgen receptor (AR) signaling pathway (AID 743035; active means well fitted inhibition curve with a large enough effect in the signal ratio in the repeat runs, not every such curve was filed as active; the % refers to the signal ratio; further: potency means the concentration at half of the fitted maximal effect)
Summary of the method: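 Antagonism is scored as loss of R1881-driven beta-lactamase reporter expression in HEK293 cells carrying the reporter under a UAS element, after 16 h co-treatment at 37C and a 2 h room-temperature FRET substrate read.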

Measured: Potency

Androgen receptor (Homo sapiens), sequence (P10275 whole entry, looked up): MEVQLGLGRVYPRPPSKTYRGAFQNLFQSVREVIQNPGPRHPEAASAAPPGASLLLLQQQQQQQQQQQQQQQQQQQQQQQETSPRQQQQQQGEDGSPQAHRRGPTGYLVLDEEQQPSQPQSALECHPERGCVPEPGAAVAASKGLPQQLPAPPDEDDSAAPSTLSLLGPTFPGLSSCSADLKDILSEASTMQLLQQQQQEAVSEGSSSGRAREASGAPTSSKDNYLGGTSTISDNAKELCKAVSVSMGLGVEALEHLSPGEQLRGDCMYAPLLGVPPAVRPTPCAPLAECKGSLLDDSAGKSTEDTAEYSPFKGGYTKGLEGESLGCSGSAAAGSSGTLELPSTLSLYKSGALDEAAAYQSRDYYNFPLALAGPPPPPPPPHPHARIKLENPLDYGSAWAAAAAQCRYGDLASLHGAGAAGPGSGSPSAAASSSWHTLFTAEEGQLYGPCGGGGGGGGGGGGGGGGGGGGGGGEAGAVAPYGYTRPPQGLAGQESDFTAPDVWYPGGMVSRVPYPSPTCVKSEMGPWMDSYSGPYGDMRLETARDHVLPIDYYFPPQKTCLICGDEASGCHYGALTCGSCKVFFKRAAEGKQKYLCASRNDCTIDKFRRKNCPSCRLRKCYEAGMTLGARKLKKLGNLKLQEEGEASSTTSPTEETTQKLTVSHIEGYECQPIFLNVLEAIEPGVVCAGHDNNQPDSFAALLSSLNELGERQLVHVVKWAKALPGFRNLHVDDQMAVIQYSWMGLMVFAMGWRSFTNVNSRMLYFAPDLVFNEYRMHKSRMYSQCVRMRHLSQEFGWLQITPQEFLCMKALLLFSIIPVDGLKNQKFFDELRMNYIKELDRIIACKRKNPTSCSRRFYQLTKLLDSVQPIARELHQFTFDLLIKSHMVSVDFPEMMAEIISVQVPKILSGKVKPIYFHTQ

CCC(C)(C)c1cc(O)c(C(C)(C)CC)cc1O
inactive: [1] | [4] | [5] | [6]
active: [2] 21.7 µM | [3] 17.2 µM

Clc1ccc(C(Cn2ccnc2)OCc2c(Cl)cccc2Cl)c(Cl)c1 (stereo not drawn)
active: [2] 12.7 µM | [3] 11.4 µM
inactive: [1] | [7] | [4] | [5] | [6]

CCC(=O)OCCc1ccccc1
inactive: [1] | [5]
active: [8] 18.5 µM | [3] 41.4 µM

COc1cc(C=C2CCC/C(=C\c3ccc(O)c(OC)c3)C2=O)ccc1O
active: [1] 23.9 µM | [2] 11.9 µM | [3] 9.44 µM | [6] 21.1 µM
inactive: [4]

Cn1cnc2ncnc(N)c21
inactive: [1] | [2] | [3] | [5]

COc1cccc(CCc2ccccc2OCC(CN(C)C)OC(=O)CCC(=O)O)c1 (stereo not drawn)
inactive: [1] | [7] | [5]
active: [2] 10.6 µM | [3] 11.9 µM

C=CCCCCCCC=C
inactive: [1] | [8] | [3] | [5]

CCCSS/C(CCO)=C(\C)N(C=O)Cc1cnc(C)nc1N
active: [2] 8.41 µM | [3] 13.3 µM
inactive: [1] | [9] | [4] | [5]

C(=C/c1ccccc1)/c1ccccc1
inactive: [1] | [2] | [3] | [7] | [5]

CCOC(=O)[C@@](C)(N)Cc1ccc(O)c(O)c1
inactive: [1] | [2] | [3] | [5]

O=C(Nc1ccc(Cl)cc1)Nc1ccc(Cl)c(C(F)(F)F)c1
active: [1] 21.3 µM | [8] 4.22 µM | [3] 5.31 µM | [5] 23.7 µM

O=C(Oc1ccccc1)c1cccc(C(=O)Oc2ccccc2)c1
active: [2] 72.3 µM | [3] 67 µM
inactive: [1] | [7] | [4] | [5] | [6]

CCN(CC)CCCN(c1ccccc1)C1Cc2ccccc2C1
active: [1] 23.9 µM | [8] 0.531 µM | [3] 1.5 µM | [5] 11.9 µM

CC(C(O)c1ccccc1)N(C)CCOC(c1ccccc1)c1ccccc1 (stereo not drawn)
inactive: [1]
active: [8] 5.31 µM | [3] 9.44 µM | [5] 26.6 µM

C[C@]12CC[C@H]3C(=CCc4cc(O)ccc43)[C@@H]1CCC2=O
active: [2] 54.5 µM | [3] 48.6 µM | [4] 5.45 µM | [6] 27.3 µM
inactive: [1]

CCN(CC)CCSC(=O)C(c1ccccc1)c1ccccc1
inactive: [1] | [5]
active: [8] 26.6 µM

CC(C)c1ccc(O)c(C(C)C)c1
active: [2] 54.5 µM | [3] 48.6 µM | [7] 49 µM
inactive: [1] | [5]

CCCCCCC(C)Nc1ccc(Nc2ccccc2)cc1 (stereo not drawn)
inactive: [5]
active: [1] 49 µM | [8] 17.2 µM | [3] 17.2 µM

CCN=C1C=CC(=C(c2ccc(N(CC)CC)cc2)c2ccc(N(CC)CC)cc2)c2ccccc21
inactive: [4]
active: [1] 24.4 µM | [2] 0.0305 µM | [3] 0.0192 µM | [5] 0.121 µM | [6] 0.043 µM

CC(C)(C)CC(C)(C)c1ccccc1O
active: [1] 34.9 µM | [2] 24.5 µM | [3] 54.8 µM | [7] 39.1 µM
inactive: [5]

O=Cc1ccc(F)cc1
active: [2] 19.3 µM | [3] 19.3 µM
not listed: [8] | [9]
inactive: all other assays above

C[C@@H]1CC[C@H]2C(C)(C)[C@H]3C[C@@]12CC[C@@]3(C)O
not listed: [8]
inactive: all other assays above

CCN=c1cc2oc3cc(NCC)c(C)cc3c(-c3ccccc3C(=O)OCC)c-2cc1C
inactive: [4]
active: [1] 21.8 µM and 21.9 µM | [2] 384 nM and 137 nM | [3] 305 nM and 109 nM | [7] 689 nM and 1.23 µM | [10] 0.154 µM | [5] 683 nM and 386 nM | [6] 108 nM and 96.9 nM

CN(C)CCOC(c1ccccc1)c1ccccc1 (tested in a mixture with another compound)
inactive: [1] | [4] | [5]

CC(CN(C)C)CN1c2ccccc2CCc2ccccc21 (stereo not drawn)
inactive: [1] | [7] | [5]
active: [2] 12.7 µM

Brc1ccccc1-c1ccccc1
inactive: [1] | [7] | [5]
active: [3] 41 µM
